Assay results published in PubChem BioAssay (NCATS).
Records with an inconclusive call do not appear. A number with no mark means an inactive call. The source made the active and inactive calls. Calls come from the whole dose curve; as a rule, active = well fitted inhibition curve with a large enough effect; inconclusive = small, poorly fitted or top-dose-only effect; inactive = flat fitted curve, though single readings scatter.

Assay: P-glycoprotein substrates identified in KB-8-5-11 adenocarcinoma cell line, qHTS therapeutic library screen (AID 1346987); note: nearly all actives have a fitted effect of over 65% in size
Conditions: KB-8-5-11 (P-gp overexpressing) viability, CellTiter-Glo, 72 h; series mostly up to 44.5 µM; activity change, negative = cytotoxicity: at the top concentration
Method in brief: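 KB-8-5-11: colchicine-selected sub-line of KB-3-1 over-expressing P-gp; assay medium lacked colchicine. 72 h drug exposure at 37 degree C, CellTiter-Glo.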
% is set by controls: 0 for no effect and ±100 for the full control effect; potency is the fitted concentration of half-maximal effect.

| SMILES | activity change, negative = cytotoxicity | Potency | outcome |
| --- | --- | --- | --- |
| O=C(c1ccccn1)N(Cc1cccs1)C1(C(=O)NC2CCCCC2)CCCCC1 | -21.5% |  |  |
| c1cc(-c2cnn3cc(-c4ccc(N5CCNCC5)cc4)cnc23)c2cccnc2c1 |  | 5.17 µM (active) |  |
| NCCOc1cc(C(=O)Nc2cc(OCCN)c3ccccc3n2)nc(C(=O)Nc2cc(OCCN)c3ccccc3n2)c1 | -0.506% |  |  |
| C[C@@H]1C[C@H]2C3C[C@H](F)C4=CC(=O)C=CC4(C)[C@@]3(F)[C@@H](O)CC2(C)[C@@]1(O)C(=O)COC(=O)C(C)(C)C (stereo partly specified) | -14.2% |  |  |
| NC(=O)N1CCC(CC(=O)N2CCC(C3c4ncc(Br)cc4CCc4cc(Cl)cc(Br)c43)CC2)CC1 (stereo unspecified) |  | 18.4 µM (active) |  |
| CC(=O)NC(C(=O)O[C@H]1CCC(C)(C)[C@@H]2CC=C3C(=O)OCC3(O)[C@@]12C)C(C)C (stereo partly specified) |  |  | inactive |
| CC(C)(C)c1ccc(C(=O)Nc2cc(Cl)c(Br)cc2C(=O)O)cc1 |  | 10.3 µM (active) |  |
| CCCC(Nc1nc(-c2ccc(NC(=O)NCC)c(OC)c2)ncc1C)c1cccnc1 (stereo unspecified) |  | 1.16 µM (active) |  |
| COc1ccc([C@H]2OC[C@H]3O[C@@H](O[C@H]4[C@@H]2NC[C@@H]4O)[C@H](O)[C@H]3O)cc1 |  | 1.61 µM (active) |  |
| C=C(CCC1C(C)(O)CCC2C(C)(C)C(O)CCC12C)C(O)CO (stereo unspecified) | -6.8% |  |  |
| CC(C)c1noc(C2CCN(c3ncnc(Nc4ccc(S(C)(=O)=O)cc4F)c3[N+](=O)[O-])CC2)n1 | -22% |  |  |
| COc1cc(C(=O)NCC2(N(C)C)CCCC2)cc(OC)c1OCc1ccccc1 | -22.3% |  |  |
| CCc1cc(C(N)=O)ccc1-n1nc(C(C)C)c2c(-n3cnc(-c4cnn(C)c4)c3)ccnc21 |  | 3.66 µM (active) |  |
| Cc1cc(N2CCOCC2)ccc1Nc1nc(NC2CCCCC2)c2[nH]cnc2n1 |  | 1.3 µM (active) |  |
| CCNc1nc(Nc2cc(F)c(C(=O)N3CCOCC3)cc2OC)ncc1C(F)(F)F |  | 9.2 µM (active) |  |
| Cc1cnn(-c2ccccc2)c1NC(=O)COCc1ccccc1 | -13.2% |  |  |
| CC(=O)OC1C(=O)C2C3OCC4=C3[C@@](C)(CC[C@@H]4O)CC[C@]2(C)[C@H]1C(C)C (stereo partly specified) | -6.73% |  |  |
| CCCn1ncc(CN2CCCC(C(=O)c3cccc(OC(C)C)c3)C2)c1C (stereo unspecified) | -35.6% |  |  |
| C=C1CO[C@@]2(O[C@H]3CC4C5CC=C6C[C@@H](O)C[C@@H](O[C@@H]7OC[C@H](O)[C@H](O[C@@H]8OC[C@@H](O)[C@H](O)[C@H]8O)[C@H]7O[C@@H]7O[C@@H](C)[C@H](OC(C)=O)[C@@H](OC(C)=O)[C@H]7OC(C)=O)[C@]6(C)C5CC[C@]4(C)[C@@H]3[C@@H]2C)[C@@H](O)[C@H]1OC1OC(C)C(O)C(O)C1O (stereo partly specified) |  |  | inactive [at 9.29 µM] |
| Cc1ccc(O)cc1Nc1ccnc(Nc2cccc(C(N)=O)c2)n1 |  | 23.1 µM (active) |  |
| C=C1C(=O)O[C@@H]2C=C(COC(C)=O)CC/C=C(\CO)CC[C@@H]12 |  |  | inactive |
| C=C1CCCC2(C)CCC(C(C)(C)OC3OC(C)C(O)C(O)C3OC(=O)/C(C)=C\C)CC12 (stereo unspecified) | -27.1% [at 17.3 µM] |  |  |
| COC1=CC(=O)O/C1=C(/OC)[C@@H]1O[C@H]1c1ccccc1 | 0.237% |  |  |
| O=C(c1ccccc1)c1c(O)cc(O)cc1O[C@@H]1O[C@H](CO)[C@@H](O)[C@H](O)[C@H]1O | -6.93% |  |  |
| Cn1cc(-c2ccc(F)c(C(F)(F)F)c2)nc1C1CCN(c2ncnc3[nH]ncc23)CC1 | 4.47% [at 17.3 µM] |  |  |
| O=C(CCCN1CCC(n2c(=S)[nH]c3ccccc32)CC1)c1ccc(F)cc1 |  | 9.2 µM (active) |  |
